# Results: PubChem BioAssay (Tox21)
# Values without a mark were called inactive. Inconclusive results are not listed. A call without a number means that no potency is given here. Calls of active or inactive are those of the source. Unless noted, calls come from the whole dose curve; as a rule, active = well fitted curve in the direction sought with a large enough effect in the repeat runs; inconclusive = weak or mixed curves; inactive = no such curve, though single readings can be large; an effect the other way counts as inactive or inconclusive.
# Legend:
# [1] = qHTS assay to identify small molecule antagonists of the androgen receptor (AR) signaling pathway using the MDA cell line in the presence of 0.5 nM R1881 - cell viability counter screen (AID 1259242); note: nearly all actives have a fitted effect of over 45% in size; note: potency is the fitted concentration of half-maximal effect
# How it was run: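 Viability of MDA-kb2 cells was multiplexed with the luciferase AR readout; after 16 hr with compounds and R1881 at 0.5 nM final, CellTiter-Fluor fluorescence was recorded.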
# [2] = qHTS assay to identify small molecule HDAC inhibitors (AID 1259364); note: potency is the fitted concentration of half-maximal effect;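 note: wild-type HCT-116 cells with endogenous class I/II HDAC activity; nearly all actives have a fitted effect of over 45% in size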
# How it was run: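 Read-out: luminescence of HDAC-Glo I/II reagent, 30 min RT, reflecting class I/II deacetylase activity in whole HCT-116 cells pre-exposed 2 h to DMSO-dissolved compounds.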
# [3] = qHTS assay to identify small molecule HDAC inhibitors - cell viability counter screen (AID 1259365); note: nearly all actives have a fitted effect of over 50% in size; note: potency is the fitted concentration of half-maximal effect
# How it was run: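 Luminescence from CellTiter-Glo, developed 30min at room temperature, reports viability of wild-type HCT-116 cells treated 2hr with compounds at 37 C and 5% CO2 after overnight plating.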
# [4] = qHTS assay to identify small molecule agonists of the sonic hedgehog signaling (Shh) pathway - cell viability counter screen (AID 1259366); note: nearly all actives have a fitted effect of over 50% in size; note: potency is the fitted concentration of half-maximal effect
# How it was run: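 Cytotoxicity counter screen run in the same wells as the Shh reporter assay. NIH/3T3 cells carrying a Gli1 response element–driven luciferase were treated with DMSO-dissolved compounds for 24hr, and live-cell protease activity was measured with CellTiter-Fluor.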
# [5] = qHTS assay to identify small molecule antagonists of the sonic hedgehog signaling (Shh) pathway - cell viability counter screen (AID 1259367); note: nearly all actives have a fitted effect of over 55% in size; note: potency is the fitted concentration of half-maximal effect
# How it was run: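 NIH/3T3-derived Gli1-Luc reporter cells (2,000 per well) rested 4 hr at 37 C, then received DMSO compounds plus conditioned medium. After 23 hr of treatment, CellTiter-Fluor was added for 1 hr at 37C and fluorescence read.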
# [6] = qHTS assay to identify small molecule agonists of the sonic hedgehog signaling (Shh) pathway (AID 1259368; calls by dose curve;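 note: NIH/3T3-derived 3T3Gli1-Luc cells carrying a stable Gli1-driven firefly luciferase reporter; series mostly up to about 92 µM; nearly all actives have a fitted effect of over 15% in size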)
# How it was run: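 A Gli1 transcriptional response element controlled firefly luciferase in 3T3Gli1-Luc cells. Compounds and a positive control were added 4 hr after plating, and cells were incubated a further 24 hr at 37 C before luminescence detection.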
# [7] = qHTS assay to identify small molecule antagonists of the sonic hedgehog signaling (Shh) pathway (AID 1259369; calls by dose curve; note: nearly all actives have a fitted effect of over 45% in size; note: potency is the fitted concentration of half-maximal effect)
# How it was run: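 For antagonist detection, the reporter line received test compounds together with conditioned medium, incubated 24hr at 37 C, 5% CO2, then luminescence was recorded following 30min room-temperature luciferase reagent incubation.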
# [8] = biological target: Estrogen receptor (Homo sapiens) (UniProt P03372); test: qHTS assay to identify small molecule antagonists of the estrogen receptor alpha (ER-alpha) signaling pathway using the BG1 cell line in the presence of 0.1 nM 17-beta-estradiol (AID 1259244); note: nearly all actives have a fitted effect of over 50% in size; note: potency is the fitted concentration of half-maximal effect
# Sequence of Estrogen receptor (Homo sapiens) (P03372 whole entry, looked up): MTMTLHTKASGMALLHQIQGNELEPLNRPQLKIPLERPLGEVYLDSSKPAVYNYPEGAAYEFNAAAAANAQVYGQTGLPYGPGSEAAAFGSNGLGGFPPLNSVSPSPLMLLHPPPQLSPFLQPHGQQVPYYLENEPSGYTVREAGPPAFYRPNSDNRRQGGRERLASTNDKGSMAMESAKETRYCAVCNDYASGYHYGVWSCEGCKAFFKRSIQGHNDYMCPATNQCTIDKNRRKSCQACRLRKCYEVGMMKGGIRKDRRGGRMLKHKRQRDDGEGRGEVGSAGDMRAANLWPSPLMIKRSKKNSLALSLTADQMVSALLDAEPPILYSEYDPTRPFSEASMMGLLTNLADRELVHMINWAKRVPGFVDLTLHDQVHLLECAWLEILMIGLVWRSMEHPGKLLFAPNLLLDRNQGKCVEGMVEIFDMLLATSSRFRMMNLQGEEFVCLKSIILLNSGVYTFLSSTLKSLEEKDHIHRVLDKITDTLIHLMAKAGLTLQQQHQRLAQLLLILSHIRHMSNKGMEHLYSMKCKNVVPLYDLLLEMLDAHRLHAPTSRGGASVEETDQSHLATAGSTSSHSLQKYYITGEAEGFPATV
# How it was run: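 Estradiol at 0.1 nM (final) stimulates the endogenous ER-alpha of VM7Luc4E2 cells carrying an ERE-driven luciferase; compounds are co-incubated 22 h at 37C and luciferase output quantified by luminescence.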
# [9] = biological target: Androgen receptor (Homo sapiens) (UniProt P10275); test: qHTS assay to identify small molecule antagonists of the androgen receptor (AR) signaling pathway using the MDA cell line in the presence of 0.5 nM R1881 (AID 1259243); note: potency is the fitted concentration of half-maximal effect; nearly all actives have a fitted effect of over 50% in size
# Sequence of Androgen receptor (Homo sapiens) (P10275 whole entry, looked up): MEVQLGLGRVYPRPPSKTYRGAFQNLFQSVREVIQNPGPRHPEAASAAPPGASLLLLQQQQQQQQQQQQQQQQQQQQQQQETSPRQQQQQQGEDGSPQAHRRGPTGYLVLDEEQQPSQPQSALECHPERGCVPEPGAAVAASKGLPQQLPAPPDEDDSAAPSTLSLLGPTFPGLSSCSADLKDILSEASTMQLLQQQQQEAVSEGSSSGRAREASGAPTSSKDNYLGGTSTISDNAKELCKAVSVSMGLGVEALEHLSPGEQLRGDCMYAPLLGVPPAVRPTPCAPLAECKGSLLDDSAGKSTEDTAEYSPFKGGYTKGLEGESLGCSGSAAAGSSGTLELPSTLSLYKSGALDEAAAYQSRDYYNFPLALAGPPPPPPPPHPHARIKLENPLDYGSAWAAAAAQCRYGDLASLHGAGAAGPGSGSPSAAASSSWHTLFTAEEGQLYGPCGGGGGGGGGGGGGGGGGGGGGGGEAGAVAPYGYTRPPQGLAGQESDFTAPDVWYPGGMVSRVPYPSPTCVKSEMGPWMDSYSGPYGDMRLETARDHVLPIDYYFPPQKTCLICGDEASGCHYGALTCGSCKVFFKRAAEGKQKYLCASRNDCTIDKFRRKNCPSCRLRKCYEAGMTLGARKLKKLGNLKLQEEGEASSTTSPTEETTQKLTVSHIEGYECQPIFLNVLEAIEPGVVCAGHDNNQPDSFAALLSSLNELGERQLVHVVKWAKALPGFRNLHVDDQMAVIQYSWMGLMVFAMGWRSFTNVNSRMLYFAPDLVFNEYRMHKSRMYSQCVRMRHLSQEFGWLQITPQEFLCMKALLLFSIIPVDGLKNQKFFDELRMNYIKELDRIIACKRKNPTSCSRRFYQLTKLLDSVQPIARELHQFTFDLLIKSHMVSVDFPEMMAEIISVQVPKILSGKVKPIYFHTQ
# How it was run: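 Reporter cells cultured without CO2 receive test chemicals, then 0.5 nM R1881 final; after 16 hr at 37C, ONE-Glo is added and light output recorded.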
# [10] = qHTS assay to identify small molecule phospholipidosis (PLD) inducers (AID 1259344; active = well fitted curve in the direction sought with a large enough effect; an effect the other way counts as inactive or inconclusive; note: potency is the fitted concentration of half-maximal effect)
# How it was run: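 HepG2 cells on collagen I, attached 4 h at 37 C, were co-treated with compound and LipidTOX Red dye for 24 h at 37 C, then fixed with paraformaldehyde plus Hoechst 33342 and imaged by high-content microscopy for phospholipid accumulation.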
SMILES,Potency [1],Potency [2],Potency [3],Potency [4],Potency [5],Potency [6],Potency [7],Potency [8],Potency [9],Potency [10]
Cc1ccc(Cl)cc1N,inactive,inactive,inactive,inactive,inactive,inactive,inactive,–,–,–
CC(=O)NCCO,inactive,inactive,inactive,–,inactive,inactive,inactive,–,–,–
CC(=O)C(C)=O,inactive,inactive,inactive,inactive,inactive,inactive,inactive,–,–,–
CCCCOC(=O)CCCCC(=O)OCCCC,inactive,inactive,inactive,inactive,inactive,inactive,inactive,–,–,–
Cc1c(C2(c3cc(Br)c(O)c(Br)c3C)OS(=O)(=O)c3ccccc32)cc(Br)c(O)c1Br,10.5 µM (active),4.2 µM (active),4.2 µM (active),–,10.5 µM (active),inactive,–,–,–,–
O=[N+]([O-])C1(Br)COCOC1,–,inactive,inactive,–,–,inactive,43.3 µM (active),inactive,–,–
C1CCCCC1,inactive,inactive,inactive,–,inactive,inactive,inactive,–,–,–
CCN(CC)C(=O)/C(C#N)=C/c1cc(O)c(O)c([N+](=O)[O-])c1,–,–,inactive,inactive,–,inactive,inactive,inactive,23.7 µM (active),inactive
O=C(O)c1ccc(O)cc1O,inactive,inactive,inactive,inactive,inactive,inactive,inactive,–,–,–
Cc1ccccc1S(N)(=O)=O,inactive,inactive,inactive,inactive,–,inactive,inactive,–,–,–
CC(C)COC(=O)c1ccc(O)cc1,inactive,–,inactive,inactive,–,inactive,inactive,–,–,–
O[C@@H](CNC[C@H](O)[C@H]1CCc2cc(F)ccc2O1)[C@@H]1CCc2cc(F)ccc2O1,–,inactive,inactive,29.8 µM (active),–,inactive,13.3 µM (active),–,–,3.55 µM (active)
CCC1CCC(CCC(=O)O)C1 (stereo not drawn),inactive,inactive,inactive,inactive,inactive,inactive,inactive,–,–,–
CCN(Cc1cccc(S(=O)(=O)O)c1)c1ccc(C(=C2C=CC(=[N+](CC)Cc3cccc(S(=O)(=O)O)c3)C=C2)c2ccccc2S(=O)(=O)[O-])cc1,–,6.14 µM (active),12.2 µM (active),27.4 µM (active),17.3 µM (active),inactive,3.08 µM (active),12.2 µM (active),–,–
CCCCCCCCCCCCCCCCCC(=O)OCC(CC)CCCC (stereo not drawn),inactive,inactive,inactive,inactive,inactive,inactive,inactive,–,–,–
CC(CN(CCN(CC(C)OCCO)CC(C)OCCO)CC(C)OCCO)OCCO (stereo not drawn),–,inactive,inactive,–,inactive,inactive,inactive,–,–,–
CSSc1ccoc1C,inactive,inactive,inactive,inactive,inactive,inactive,inactive,–,–,–
COC(CC(C)CCCC(C)(C)O)OC (stereo not drawn),inactive,inactive,inactive,–,inactive,inactive,inactive,–,–,–
CCCCCC,inactive,inactive,inactive,inactive,inactive,inactive,inactive,–,–,–

SMILES,Potency [1],Potency [2],Potency [3],Potency [4],Potency [5],Potency [6],Potency [7],Potency [8],Potency [9],Potency [10]
O=C(O)CCCc1c[nH]c2ccccc12,inactive,inactive,inactive,inactive,–,inactive,inactive,–,–,–
Cc1cc(CCC(=O)OCCOCCOCCOC(=O)CCc2cc(C)c(O)c(C(C)(C)C)c2)cc(C(C)(C)C)c1O,inactive,inactive,inactive,–,inactive,inactive,inactive,–,–,–
CCC(=O)OCc1ccc(OC)cc1,inactive,inactive,inactive,–,–,inactive,–,–,–,–
CCCC(=O)OC(=O)CCC,inactive,–,inactive,inactive,inactive,inactive,inactive,–,–,–
CCCCCc1ccco1,inactive,inactive,inactive,–,inactive,inactive,–,–,–,–
O=C1OC(=O)c2c(Br)c(Br)c(Br)c(Br)c21,inactive,inactive,inactive,inactive,–,inactive,inactive,–,–,–
O=C1OC[C@H](Cc2cccc(O)c2)[C@H]1Cc1cccc(O)c1,inactive,inactive,inactive,inactive,inactive,inactive,inactive,–,–,–
C[C@@H]1[C@H](O)[C@@H](C)/C=C/C=C\C=C\C=C\C=C\C=C\C=C\[C@H](O[C@@H]2O[C@H](C)[C@@H](O)[C@H](N)[C@@H]2O)C[C@@H]2O[C@](O)(C[C@@H](O)C[C@@H](O)[C@H](O)CC[C@@H](O)C[C@@H](O)CC(=O)O[C@H]1C)C[C@H](O)[C@H]2C(=O)O (stereo in doubt),–,inactive,inactive,–,–,inactive,–,inactive,–,inactive
CCCCCCCC(=O)Oc1c(Br)cc(C#N)cc1Br,inactive,inactive,inactive,–,inactive,inactive,27.2 µM (active),–,–,–
COc1ccc(N)c([N+](=O)[O-])c1,inactive,–,inactive,inactive,–,inactive,inactive,–,–,–
CC(C)(O)c1coc(S(=O)(=O)NC(=O)Nc2c3c(cc4c2CCC4)CCC3)c1,inactive,inactive,inactive,inactive,–,inactive,54.5 µM (active),–,–,–
CN(C)CC/C=C1\c2ccccc2Sc2ccc(Cl)cc21,–,inactive,inactive,26.6 µM (active),–,inactive,–,inactive,29.8 µM (active),–
CCCCCCOC(=O)CCCCC,inactive,inactive,inactive,inactive,inactive,inactive,inactive,–,–,–
CCNc1nc(N)nc(Cl)n1,inactive,inactive,inactive,inactive,inactive,inactive,inactive,–,–,–
COc1ccc(C)cc1,inactive,inactive,inactive,–,inactive,inactive,inactive,–,–,–
Cc1cc([N+](=O)[O-])ccc1N,–,inactive,inactive,–,–,inactive,inactive,inactive,–,–
CCCOC(=O)c1c(Cl)c(Cl)c(Cl)c(Cl)c1C(=O)OCCC,inactive,inactive,inactive,inactive,inactive,inactive,inactive,–,–,–
CC1CCCO1 (stereo not drawn),inactive,inactive,inactive,inactive,–,inactive,inactive,–,–,–
Cc1ccc2c(c1)CCCN2,inactive,inactive,inactive,inactive,inactive,inactive,inactive,–,–,–
